# Laboratory results from PubChem BioAssay (EPA / NIEHS).
# The source made the active and inactive calls. How the source made its calls: active means hit-call score of the fitted dose curve at least 0.9, where 1 is the maximum; inactive means score below 0.9.
# Experiment: CCTE_Shafer_MEA_acute_burst_number: CCTE's Neural Acute Assay for Single-Electrode Bursts, Shafer Lab (AID 2284013)
# Summary of the method: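 Spontaneous network activity of primary rat cortical neurons was recorded extracellularly on microelectrode arrays at 37 C, with 40-min periods before and during exposure to 0.03-40 uM compound on DIV 13 or 15.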
Compound,outcome,AC50
O=C(O)C(F)(F)C(F)(F)C(F)(F)C(F)(F)C(F)(F)C(F)(F)C(F)(F)C(F)(F)C(F)(F)C(F)(F)F,inactive,–
C[C@]12CCC(=O)C[C@@H]1CC[C@@H]1[C@@H]2CC[C@]2(C)[C@@H](O)CC[C@@H]12,inactive,–
CC(C)(OO)c1ccccc1,inactive,–
O=C(O)C(Cl)(Cl)Cl,inactive,–
ClC1(Cl)C2(Cl)C3(Cl)C4(Cl)C(Cl)(Cl)C5(Cl)C3(Cl)C1(Cl)C5(Cl)C24Cl (stereo not given),inactive,–
CC(C)(C)CC(C)(C)c1ccc(O)cc1,inactive,–
O=C(Nc1ccc2[nH]ccc2c1)c1cc2cc(F)ccc2n1Cc1cccc(F)c1,inactive,–
CC(=O)[O][Hg][c]1ccccc1,–,910 nM (active)
CC(C)(c1ccccc1)c1ccc(O)c(C(C)(C)c2ccccc2)c1,inactive,–
CCOP(=S)(OCC)SCSP(=S)(OCC)OCC,inactive,–
CCC(=O)C(CC(C)N(C)C)(c1ccccc1)c1ccccc1 (stereo not given),inactive,–
C=C(C)C(=O)[O][Sn]([CH2]CCC)([CH2]CCC)[CH2]CCC,–,11.8 nM (active)
CCCCCCCCc1ccc(O)cc1,–,2530 nM (active)
CCC(C)(C)c1ccc(O)c(C(C)(C)CC)c1,–,5290 nM (active)
O=C1C2(Cl)C3(Cl)C4(Cl)C(Cl)(Cl)C5(Cl)C3(Cl)C1(Cl)C5(Cl)C24Cl (stereo not given),–,3270 nM (active)
